Measured values from PubChem BioAssay (NCATS).
Inconclusive results are not listed. Entries that show only a call come without a potency. Calls of active or inactive are those of the source. Unless noted, calls come from the whole dose curve.

Legend:
[1] = qHTS for Inhibitors of the Functional Ribonucleoprotein Complex (vRNP) of Lassa (LASV) Arenavirus: LASV Primary Screen - GLuc reporter signal (AID 1347082; calls by dose curve; tested in HEK293 reporter line; note: series mostly up to about 57 µM; nearly all actives have a fitted effect of over 60% in size)
[2] = qHTS for Inhibitors of the Functional Ribonucleoprotein Complex (vRNP) of Lassa (LASV) Arenavirus: Viability assay - alamar blue signal for LASV Primary Screen (AID 1347083; calls by dose curve; tested in HEK293 reporter line; note: nearly all actives have a fitted effect of over 80% in size; note: potency is the fitted concentration of half-maximal effect)
[3] = qHTS for Inhibitors of the Functional Ribonucleoprotein Complex (vRNP) of Lymphocytic Choriomeningitis Arenaviruses (LCMV): Viability assay - alamar blue signal for LCMV Primary Screen (AID 1347085; calls by dose curve; tested in HEK293 reporter line; note: series mostly up to about 57 µM; nearly all actives have a fitted effect of over 80% in size)
[4] = biological target: Nucleoprotein (Lymphocytic choriomeningitis virus (strain Armstrong)) (UniProt P09992); experiment: qHTS for Inhibitors of the Functional Ribonucleoprotein Complex (vRNP) of Lymphocytic Choriomeningitis Arenaviruses (LCMV): LCMV Primary Screen - GLuc reporter signal (AID 1347086); note: series mostly up to about 57 µM; nearly all actives have a fitted effect of over 70% in size
[5] = qHTS of pediatric cancer cell lines to identify multiple opportunities for drug repurposing: Primary screen for TC32 cells (AID 1347089; active = well fitted curve in the direction sought with a large enough effect; an effect the other way counts as inactive or inconclusive; note: nearly all actives have a fitted effect of over 60% in size)
Outline: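 Measured quantity: luminescence from CellTiter-Glo, reflecting metabolically active TC32 cells following 48 h of compound. Curves came straight from multi-point titrations, with 8 or 11 points in primary and 11 in confirmatory screening.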

[6] = qHTS of pediatric cancer cell lines to identify multiple opportunities for drug repurposing: Primary screen for DAOY cells (AID 1347090; active = well fitted curve in the direction sought with a large enough effect; an effect the other way counts as inactive or inconclusive; note: series mostly up to about 46 µM; nearly all actives have a fitted effect of over 55% in size)
Outline: (§1)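 Viability measured as metabolically active cells via CellTiter-Glo luminescence following 48 hours of compound exposure, 11-point dilutions in confirmatory testing. 500-1,000 cells/well plated 5 hours before dosing; controls were DMSO and 2.3 µM bortezomib.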

[7] = qHTS of pediatric cancer cell lines to identify multiple opportunities for drug repurposing: Primary screen for SJ-GBM2 cells (AID 1347091; active = well fitted curve in the direction sought with a large enough effect; an effect the other way counts as inactive or inconclusive)
Outline: as §1

[8] = qHTS of pediatric cancer cell lines to identify multiple opportunities for drug repurposing: Primary screen for A673 cells (AID 1347092; active = well fitted curve in the direction sought with a large enough effect; an effect the other way counts as inactive or inconclusive; note: nearly all actives have a fitted effect of over 45% in size)
Outline: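 Cells are plated, rested 5 h, dosed by pintool, incubated 48 h, then lysed with CellTiter-Glo and read by luminescence. DMSO is the neutral control; bortezomib at 2.3 uM final is the positive control.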

[9] = qHTS of pediatric cancer cell lines to identify multiple opportunities for drug repurposing: Primary screen for SK-N-MC cells (AID 1347093; active = well fitted curve in the direction sought with a large enough effect; an effect the other way counts as inactive or inconclusive; note: series mostly up to about 46 µM)
Outline: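 Metabolically active cells were quantified by ATP-dependent luminescence (CellTiter-Glo, 15 min at room temperature) following 48 h treatment. Cells had been plated at 500-1,000 per well and settled for 5 h beforehand.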

[10] = qHTS of pediatric cancer cell lines to identify multiple opportunities for drug repurposing: Primary screen for BT-37 cells (AID 1347094; active = well fitted curve in the direction sought with a large enough effect; an effect the other way counts as inactive or inconclusive; note: series mostly up to about 57 µM)
Outline: (§2)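 Readout: CellTiter-Glo luminescence, 48 h treatment. Controls DMSO (neutral) and bortezomib 2.3 µM final (positive). Potency and efficacy taken from primary-screen concentration-response curves.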

[11] = qHTS of pediatric cancer cell lines to identify multiple opportunities for drug repurposing: Primary screen for NB-EBc1 cells (AID 1347095; active = well fitted curve in the direction sought with a large enough effect; an effect the other way counts as inactive or inconclusive)
Outline: as §2

[12] = qHTS of pediatric cancer cell lines to identify multiple opportunities for drug repurposing: Primary screen for U-2 OS cells (AID 1347096; active = well fitted curve in the direction sought with a large enough effect; an effect the other way counts as inactive or inconclusive; note: nearly all actives have a fitted effect of over 50% in size)
Outline: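 Viability after 48 h compound treatment at 37C, 500-1,000 cells/well, read as ATP luminescence with CellTiter-Glo. Primary screens used 11-point (MIPE, 0.78 nM-46 µM) or 8-point (NPC, 0.59 nM-46 µM) final concentrations; follow-up screens used 11-point dilutions.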

[13] = qHTS of pediatric cancer cell lines to identify multiple opportunities for drug repurposing: Primary screen for SK-N-SH cells (AID 1347098; active = well fitted curve in the direction sought with a large enough effect; an effect the other way counts as inactive or inconclusive; note: nearly all actives have a fitted effect of over 65% in size)
Outline: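 Cells (500-1,000/well) rested 5 h, then received compounds for 48 h; metabolically active cells were measured by CellTiter-Glo luminescence. Final concentrations spanned up to 46 µM (MIPE, 11-point) or 0.59 nM-46 µM (NPC, 8-point) in primary screens, 11-point in follow-ups.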

Nucleoprotein (Lymphocytic choriomeningitis virus (strain Armstrong)), sequence (P09992 whole entry, looked up): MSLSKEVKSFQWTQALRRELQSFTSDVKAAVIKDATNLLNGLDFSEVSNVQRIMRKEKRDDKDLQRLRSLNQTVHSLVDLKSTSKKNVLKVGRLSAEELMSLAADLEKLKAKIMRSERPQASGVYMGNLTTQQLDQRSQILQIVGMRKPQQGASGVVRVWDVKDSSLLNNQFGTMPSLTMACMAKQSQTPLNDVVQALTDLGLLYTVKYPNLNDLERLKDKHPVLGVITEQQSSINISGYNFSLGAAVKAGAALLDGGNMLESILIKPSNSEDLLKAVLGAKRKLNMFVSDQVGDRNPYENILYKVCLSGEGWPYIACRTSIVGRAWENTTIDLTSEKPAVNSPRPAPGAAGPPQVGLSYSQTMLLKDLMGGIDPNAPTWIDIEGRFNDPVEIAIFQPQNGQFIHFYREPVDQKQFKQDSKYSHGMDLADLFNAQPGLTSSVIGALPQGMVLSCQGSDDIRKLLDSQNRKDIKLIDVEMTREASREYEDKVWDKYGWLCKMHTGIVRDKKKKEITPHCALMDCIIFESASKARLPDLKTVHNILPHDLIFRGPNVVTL

CCCCS(=O)(=O)N[C@@H](Cc1ccc(OCCCCC2CCNCC2)cc1)C(=O)O
Potency [1]: inactive
Potency [2]: inactive
Potency [3]: inactive
Potency [4]: inactive

CCCc1nc2c(C)cc(-c3nc4ccccc4n3C)cc2n1Cc1ccc(-c2ccccc2C(=O)O)cc1
Potency [1]: inactive
Potency [2]: inactive
Potency [3]: inactive
Potency [4]: inactive

CC(=O)SC[C@@H](C)C(=O)N1CCC[C@H]1C(=O)N[C@@H](Cc1ccccc1)C(=O)O
Potency [1]: inactive
Potency [2]: inactive
Potency [3]: inactive
Potency [4]: inactive

CCCN(CCC)S(=O)(=O)c1ccc(C(=O)O)cc1
Potency [1]: inactive
Potency [2]: inactive
Potency [3]: inactive
Potency [4]: inactive

CNCCCC1c2ccccc2C=Cc2ccccc21
Potency [1]: inactive
Potency [2]: inactive
Potency [3]: inactive
Potency [4]: inactive

C#Cc1cccc(Nc2ncnc3cc(OCCOC)c(OCCOC)cc23)c1
Potency [1]: inactive
Potency [2]: 7.69 µM (active)
Potency [4]: inactive

CC(CN1c2ccccc2Sc2ccccc21)N(C)C (centres undefined)
Potency [1]: inactive
Potency [2]: inactive
Potency [3]: inactive
Potency [4]: inactive

CN(N=O)C(=O)N[C@@H]1[C@@H](O)[C@H](O)[C@@H](CO)O[C@@H]1O
Potency [1]: inactive
Potency [2]: inactive
Potency [3]: inactive
Potency [4]: inactive

Cn1cnc([N+](=O)[O-])c1Sc1ncnc2nc[nH]c12
Potency [1]: inactive
Potency [2]: 50.1 µM (active)
Potency [4]: inactive

CN(CCOc1ccc(NS(C)(=O)=O)cc1)CCc1ccc(NS(C)(=O)=O)cc1
Potency [1]: inactive
Potency [2]: inactive
Potency [4]: inactive

C[C@@H](O)[C@H]1C(=O)N2C(C(=O)O)=C(S[C@@H]3CN[C@H](C(=O)N(C)C)C3)[C@H](C)[C@H]12
Potency [1]: inactive
Potency [2]: inactive
Potency [3]: inactive
Potency [4]: inactive

CN(C)CCc1c[nH]c2ccc(C[C@H]3COC(=O)N3)cc12
Potency [1]: inactive
Potency [2]: inactive
Potency [3]: inactive
Potency [4]: inactive

CC(C)NC[C@@H](O)COc1ccc(CC(N)=O)cc1
Potency [1]: inactive
Potency [2]: inactive
Potency [3]: inactive
Potency [4]: inactive

CC(C)c1nc(CN(C)C(=O)N[C@H](C(=O)N[C@@H](Cc2ccccc2)C[C@H](O)[C@H](Cc2ccccc2)NC(=O)OCc2cncs2)C(C)C)cs1
Potency [1]: inactive
Potency [3]: inactive
Potency [4]: inactive

CN1C[C@H]2c3ccccc3Oc3ccc(Cl)cc3[C@@H]2C1
Potency [1]: inactive
Potency [2]: inactive
Potency [4]: inactive

COC1=CC(=O)C[C@@H](C)[C@]12Oc1c(Cl)c(OC)cc(OC)c1C2=O
Potency [1]: inactive
Potency [3]: inactive

CC(C)c1c(C(=O)Nc2ccccc2)c(-c2ccccc2)c(-c2ccc(F)cc2)n1CC[C@@H](O)C[C@@H](O)CC(=O)O
Potency [1]: inactive
Potency [2]: inactive
Potency [4]: inactive

COc1cc2nc(N(C)CCCNC(=O)C3CCCO3)nc(N)c2cc1OC (centres undefined)
Potency [1]: inactive
Potency [2]: inactive
Potency [3]: inactive
Potency [4]: inactive

N[C@@H](Cc1cc(I)c(Oc2cc(I)c(O)c(I)c2)c(I)c1)C(=O)O
Potency [1]: inactive
Potency [2]: inactive
Potency [3]: inactive
Potency [4]: inactive

CC(C)(C(=O)O)c1ccc(C(O)CCCN2CCC(C(O)(c3ccccc3)c3ccccc3)CC2)cc1 (centres undefined)
Potency [1]: inactive
Potency [2]: inactive
Potency [3]: inactive
Potency [4]: inactive

C=C1CC[C@@]2(O)[C@H]3Cc4ccc(O)c5c4[C@@]2(CCN3CC2CC2)[C@H]1O5
Potency [1]: inactive
Potency [2]: inactive
Potency [3]: inactive
Potency [4]: inactive
Potency [5]: inactive
Potency [6]: inactive
Potency [7]: inactive
Potency [8]: inactive
Potency [9]: inactive
Potency [10]: inactive
Potency [11]: inactive
Potency [12]: inactive
Potency [13]: inactive

O=C(O)C(=O)c1cn(Cc2ccccc2)c2ccc(-c3ccc(OC(F)(F)F)cc3)cc12
Potency [1]: inactive
Potency [2]: inactive
Potency [3]: inactive
Potency [4]: inactive
Potency [5]: inactive
Potency [8]: inactive
Potency [10]: inactive
Potency [12]: inactive
Potency [13]: inactive
